Activity calls are given as the source filed them.
Tests used:
Albumin (Bos taurus) = Albumin (Bos taurus) (UniProt P02769); assay: bovine serum albumin binders on microarray, profiling panel, artefact control for SMM control protein annotation, biochemical, small-molecule microarray, Alexa647 label, 635/667 nm fluorescence (AID 1118); conditions: BSA-A647 binding, fluorescence 635 nm, higher = more signal;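 note: score merges 667 nm emission intensity and signal-to-noise per printed compound spot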
Albumin (Bos taurus), sequence (P02769 whole entry, looked up): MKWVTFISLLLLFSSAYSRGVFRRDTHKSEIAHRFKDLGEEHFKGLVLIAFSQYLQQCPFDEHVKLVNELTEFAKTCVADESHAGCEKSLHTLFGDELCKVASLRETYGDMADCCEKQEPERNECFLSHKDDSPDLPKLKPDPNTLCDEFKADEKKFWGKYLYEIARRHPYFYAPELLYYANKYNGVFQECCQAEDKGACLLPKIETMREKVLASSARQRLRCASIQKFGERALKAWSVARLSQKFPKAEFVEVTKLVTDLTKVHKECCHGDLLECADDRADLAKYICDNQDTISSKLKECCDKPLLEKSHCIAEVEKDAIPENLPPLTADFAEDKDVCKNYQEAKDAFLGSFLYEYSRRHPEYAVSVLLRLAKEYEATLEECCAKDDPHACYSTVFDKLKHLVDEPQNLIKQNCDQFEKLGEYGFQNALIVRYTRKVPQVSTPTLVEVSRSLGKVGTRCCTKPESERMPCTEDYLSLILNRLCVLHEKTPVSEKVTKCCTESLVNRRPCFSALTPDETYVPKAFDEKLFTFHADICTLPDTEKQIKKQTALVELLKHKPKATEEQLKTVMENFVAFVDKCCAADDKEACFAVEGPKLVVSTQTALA

[1] = small-molecule microarray binders of probe aXIP, primary screen, biochemical, NeuroSMM set, 635/667 nm fluorescence (AID 1119); conditions: higher = more signal, called active from +8 up or from −8 down;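 note: probe is the protein aXip251-270 applied at 1 µg/mL to compound-printed slides; binding of probe to printed compounds measured as 667 nm fluorescence plus signal to noise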
[2] = small-molecule binders of probe aNOTCH3, primary screen, biochemical, small-molecule microarray, 635/667 nm fluorescence (AID 1120); conditions: higher = more signal;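 note: probe is a biotin-tagged antibody raised against NOTCH3 rather than NOTCH3 protein; score merges spot fluorescence near 667 nm with spot signal to noise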
[3] = small-molecule binders of probe aNOTCH2, primary screen, biochemical, small-molecule microarray, 635/667 nm fluorescence (AID 1121); conditions: higher = more signal;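 note: score merges feature fluorescence read at 667 nm with its signal to noise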
[4] = molecular target: Carbonic anhydrase 2 (Homo sapiens) (UniProt P00918); assay: CAII small-molecule binders, profiling panel, biochemical, small-molecule microarray, Alexa647-labelled CAII (AID 1122); conditions: CAII-A647 binding fluorescence, higher = more signal
[5] = COS7 lysate on small-molecule microarray, probe aHis, 635 nm (AID 1123); conditions: COS7 cell lysate, fluorescence, higher = more signal;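 note: z-score combines 667nm fluorescence intensity with signal-to-noise per printed compound spot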
[6] = compound binding in COS7 lysate, probe aLAP1, primary screen, cell lysate, small-molecule microarray (AID 1124); conditions: probe aLAP1, fluorescence, higher = more signal;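 note: lysate comes from COS7 cells expressing LAP1 and is applied at 0.3 µg/mL; score merges spot fluorescence near 667 nm with signal-to-noise over triplicate slides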
Sam68 (KHDRBS1) = assay: Sam68 small-molecule binders, primary screen, biochemical, small-molecule microarray, 635 nm fluorescence (AID 1125); conditions: small-molecule microarray binding, higher = more signal;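 note: score merges 667 nm channel intensity with signal to noise over triplicate slides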
[7] = test system: Chordin-like protein 2 (CHRDL2); assay: CHRDL2 small-molecule binders, primary screen, biochemical, small-molecule microarray, 635 nm fluorescence (AID 1126); conditions: small-molecule microarray binding, fluorescence 635 nm; higher = more signal;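 note: printed compound slides probed with Chrdl2 protein at 4 µg/mL for 1 h at 4 C; score merges 667 nm emission intensity with signal to noise over three replicate slides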
[8] = molecular target: Concanavalin-A (Canavalia ensiformis) (UniProt P02866); assay: ConA small-molecule binders, primary screen, artefact control for SMM control protein annotation, biochemical, small-molecule microarray, Alexa647 label, 635 nm (AID 1127); conditions: ConA-A647 binding fluorescence, higher = more signal;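 note: z combines 667 nm emission intensity with signal-to-noise across three replicate slides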
Concanavalin-A (Canavalia ensiformis), sequence (P02866 whole entry, looked up): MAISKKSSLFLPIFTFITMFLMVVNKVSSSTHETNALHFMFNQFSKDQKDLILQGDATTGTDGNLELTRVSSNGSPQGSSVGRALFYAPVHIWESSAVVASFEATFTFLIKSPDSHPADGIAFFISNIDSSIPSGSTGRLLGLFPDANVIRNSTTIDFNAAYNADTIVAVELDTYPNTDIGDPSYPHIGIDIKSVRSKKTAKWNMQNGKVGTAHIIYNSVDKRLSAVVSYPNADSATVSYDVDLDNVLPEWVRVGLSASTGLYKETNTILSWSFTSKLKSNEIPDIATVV

[9] = anti-His antibody binders, primary screen, artefact control for SMM control protein annotation, biochemical, small-molecule microarray, 635 nm fluorescence (AID 1128); conditions: anti-His Alexa647 antibody binding, higher = more signal;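 note: score merges feature fluorescence with signal-to-noise for each printed compound spot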
[10] = test system: Human papillomavirus type 1a E7 protein (residues 1-88); assay: HPV1a E7 small-molecule binders, primary screen, biochemical, small-molecule microarray, residues 1-88, 635 nm (AID 1129); conditions: small-molecule microarray binding, fluorescence 635 nm; higher = more signal
[11] = molecular target: Focal adhesion kinase 1 (Homo sapiens) (UniProt Q05397); assay: small-molecule microarray binders of FAK, primary screen, biochemical, 635/667 nm fluorescence, BSA, DTT (AID 1130); conditions: PTK2 binding, 635 nm fluorescence, higher = more signal;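 note: composite of spot emission at 667 nm and signal to noise over triplicate slides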
Focal adhesion kinase 1 (Homo sapiens), sequence (Q05397 whole entry, looked up): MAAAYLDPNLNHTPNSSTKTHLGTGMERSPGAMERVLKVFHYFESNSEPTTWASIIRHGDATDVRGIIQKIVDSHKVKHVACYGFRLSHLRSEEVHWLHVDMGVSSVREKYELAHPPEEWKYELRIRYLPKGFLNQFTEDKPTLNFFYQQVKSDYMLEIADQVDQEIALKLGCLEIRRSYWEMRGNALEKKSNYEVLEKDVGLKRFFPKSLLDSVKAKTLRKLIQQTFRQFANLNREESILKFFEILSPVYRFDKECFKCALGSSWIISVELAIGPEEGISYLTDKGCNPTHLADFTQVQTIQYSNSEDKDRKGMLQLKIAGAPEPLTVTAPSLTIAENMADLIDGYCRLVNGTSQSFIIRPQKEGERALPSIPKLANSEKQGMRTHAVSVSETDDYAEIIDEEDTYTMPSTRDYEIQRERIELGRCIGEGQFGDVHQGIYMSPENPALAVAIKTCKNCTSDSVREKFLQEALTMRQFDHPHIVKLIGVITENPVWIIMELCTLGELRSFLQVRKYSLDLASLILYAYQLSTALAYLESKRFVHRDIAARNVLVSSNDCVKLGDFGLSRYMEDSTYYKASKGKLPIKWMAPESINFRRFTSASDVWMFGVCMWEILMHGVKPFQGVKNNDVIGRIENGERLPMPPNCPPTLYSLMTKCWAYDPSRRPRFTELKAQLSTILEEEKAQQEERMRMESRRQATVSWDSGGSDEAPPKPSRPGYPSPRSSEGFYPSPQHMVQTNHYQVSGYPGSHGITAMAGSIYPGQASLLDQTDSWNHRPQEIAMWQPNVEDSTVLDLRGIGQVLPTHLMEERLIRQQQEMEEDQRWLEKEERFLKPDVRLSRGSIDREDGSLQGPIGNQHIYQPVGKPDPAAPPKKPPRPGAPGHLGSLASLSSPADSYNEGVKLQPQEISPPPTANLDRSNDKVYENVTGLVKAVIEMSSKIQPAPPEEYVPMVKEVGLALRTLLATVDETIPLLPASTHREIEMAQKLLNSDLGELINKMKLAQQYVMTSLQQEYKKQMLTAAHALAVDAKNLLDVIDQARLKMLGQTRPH

[12] = test system: Fibrinogen (Alexa647-labelled); assay: fibrinogen binders on compound microarrays, profiling panel, artefact control for SMM control-protein annotation, biochemical, small-molecule microarray, 635/667 nm fluorescence (AID 1131); conditions: fibrinogen-A647 binding fluorescence, higher = more signal;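 note: z-score merges 667 nm fluorescence with per-spot signal-to-noise over triplicate slides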
[13] = molecular target: Follistatin (Homo sapiens) (UniProt P19883); assay: follistatin binders on small-molecule microarrays, primary screen, biochemical, small-molecule microarray, 635/667 nm fluorescence (AID 1132); conditions: FST binding, 635 nm fluorescence, higher = more signal
Follistatin (Homo sapiens), sequence (P19883 whole entry, looked up): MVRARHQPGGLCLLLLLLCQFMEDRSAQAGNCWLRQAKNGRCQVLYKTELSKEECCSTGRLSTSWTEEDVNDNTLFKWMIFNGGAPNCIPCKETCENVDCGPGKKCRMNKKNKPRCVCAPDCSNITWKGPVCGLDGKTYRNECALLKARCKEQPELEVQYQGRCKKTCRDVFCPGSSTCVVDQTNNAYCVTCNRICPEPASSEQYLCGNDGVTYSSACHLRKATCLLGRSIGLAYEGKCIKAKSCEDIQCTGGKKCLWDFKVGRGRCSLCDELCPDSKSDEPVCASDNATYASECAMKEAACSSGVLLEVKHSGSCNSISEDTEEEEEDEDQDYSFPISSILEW

[14] = molecular target: Fibroblast growth factor 2 (Homo sapiens) (UniProt P09038); assay: FGF2 binders on small-molecule microarrays, primary screen, biochemical, small-molecule microarray, 635/667 nm fluorescence (AID 1133); conditions: small-molecule microarray binding, FGF2, fluorescence 635/667; higher = more signal
Fibroblast growth factor 2 (Homo sapiens), sequence (P09038 whole entry, looked up): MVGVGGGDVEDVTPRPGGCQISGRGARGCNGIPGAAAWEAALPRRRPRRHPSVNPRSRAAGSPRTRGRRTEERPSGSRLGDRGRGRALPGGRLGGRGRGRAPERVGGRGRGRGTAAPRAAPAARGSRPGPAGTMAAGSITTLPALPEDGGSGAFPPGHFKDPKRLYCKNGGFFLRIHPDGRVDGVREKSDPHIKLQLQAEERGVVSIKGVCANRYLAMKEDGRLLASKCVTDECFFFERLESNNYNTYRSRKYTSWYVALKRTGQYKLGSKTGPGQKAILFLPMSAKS

[15] = mitochondrial membrane potential change in A549 cells, profiling panel, cell-based, JC-1 fluorescence, basal, 24 h, 100 nL (AID 1138); conditions: higher = more signal;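 note: A549 lung adenocarcinoma cells under basal conditions with no added stimulus; test concentration not given here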
Lefty1 = Lefty1 binders on small-molecule microarrays, primary screen, biochemical, small-molecule microarray, 635/667 nm fluorescence (AID 1139); conditions: small-molecule microarray binding, fluorescence 635/667; higher = more signal
[16] = test system: wheat germ agglutinin (Triticum aestivum), Alexa647-labelled; assay: wheat germ agglutinin binders on compound microarrays, profiling panel, artefact control for SMM control-protein annotation, biochemical, small-molecule microarray, 635/667 nm fluorescence (AID 1140); conditions: WGA-A647 binding, 635 nm fluorescence, higher = more signal;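 note: score merges 667 nm feature emission with signal to noise over triplicate slides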
[17] = molecular target: Luciferin 4-monooxygenase (Photinus pyralis) (UniProt P08659); assay: firefly luciferase enzyme inhibitors, primary screen, biochemical, luminescence, purified enzyme, 2006 set (AID 1141); conditions: SteadyGlo luminescence, 30 min, higher = more signal, called active from +8 up or from −8 down;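 note: cell-free assay with purified firefly luciferase at 100 ng per well in PBS; test concentration not given here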
Luciferin 4-monooxygenase (Photinus pyralis), sequence (P08659 whole entry, looked up): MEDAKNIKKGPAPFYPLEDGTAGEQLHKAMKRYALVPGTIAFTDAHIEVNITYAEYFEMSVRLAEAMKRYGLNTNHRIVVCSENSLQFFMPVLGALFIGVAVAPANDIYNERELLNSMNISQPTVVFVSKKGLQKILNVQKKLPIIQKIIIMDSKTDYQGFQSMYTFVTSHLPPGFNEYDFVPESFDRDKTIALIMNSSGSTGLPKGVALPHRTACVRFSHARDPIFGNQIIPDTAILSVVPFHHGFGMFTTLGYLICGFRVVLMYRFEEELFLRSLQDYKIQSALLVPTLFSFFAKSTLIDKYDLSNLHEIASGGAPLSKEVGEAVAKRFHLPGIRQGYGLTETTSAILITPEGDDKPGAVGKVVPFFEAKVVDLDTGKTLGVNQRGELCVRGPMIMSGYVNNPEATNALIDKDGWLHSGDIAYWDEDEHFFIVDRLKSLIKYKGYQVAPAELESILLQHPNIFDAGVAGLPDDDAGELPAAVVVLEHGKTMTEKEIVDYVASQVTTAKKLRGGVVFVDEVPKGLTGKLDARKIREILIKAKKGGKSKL

Row | Structure (SMILES) | composite z-score (Albumin (Bos taurus)) | composite Z-score [1] | composite z-score [2] | composite z-score [3] | composite z-score [4] | composite z-score [5] | composite z-score [6] | composite z-score (Sam68 (KHDRBS1)) | composite z-score [7] | composite z-score [8] | composite z-score [9] | composite z-score [10] | composite z-score [11] | composite z-score [12] | composite z-score [13] | composite z-score [14] | z-score [15] | composite z-score (Lefty1) | composite z-score [16] | z-score [17]
1 | CC[C@@H](c1ccccc1)n1c(=O)n2n(c1=O)[C@H]1[C@H](O)[C@@H]3O[C@@H]3C(=NOC[C@@H](O)COCc3ccco3)[C@H]1CC2 | -0.368 | 0.615 (inactive) | -0.232 | -0.133 | 0.04 | -0.997 | -0.955 | -0.758 | 0.726 | -0.757 | -0.74 | -0.629 | 0.587 | -1.9 | 0.361 | 0.167 | -0.0823 | 0.389 | 0.534 | -0.47 (inactive)
2 | CO[C@H]1COC(=O)[C@@H](C)COC(=O)[C@@H](OCc2ccccc2)C=C[C@@H]1C | -0.858 | -0.535 (inactive) | -0.103 | -0.115 | -0.369 | -0.194 | -0.259 | -0.234 | 0.159 | -0.459 | -0.328 | -0.869 | 0.106 | -0.648 | -0.17 | 0.193 | 0.651 | 0.0823 | -1.08 | -0.415 (inactive)
3 | O=C1[C@H]2[C@H]3[C@H](O)[C@H](O)CC(=NOC[C@@H](O)COCc4ccco4)[C@H]3CC[C@H]2C(=O)N1c1ccc(F)cc1F | -0.0108 | -0.214 (inactive) | -0.291 | -0.146 | 0.823 | -0.823 | 0.0839 | -1.25 | -0.48 | -1.03 | -0.385 | 0.553 | -0.0614 | -1.6 | -0.868 | -1.01 | 0.383 | -0.0889 | 0.972 | -0.243 (inactive)
4 | CCOC(=O)NN=C1C[C@@H](O)[C@@H](O)[C@@H]2[C@@H]3C(=O)N(c4cccc(Oc5ccccc5)c4)C(=O)[C@@H]3CC[C@@H]12 | 0.736 | -0.147 (inactive) | -0.152 | -0.167 | 0.58 | 0.263 | 0.142 | -0.114 | -0.0646 | -0.245 | -0.103 | 0.45 | 0.0767 | 0.681 | -0.445 | -0.248 | -0.44 | -0.318 | 0.327 | 0.607 (inactive)
5 | CCOC(=O)[C@H](CC(C)C)NC(=O)CCC1CC(OC(=O)NCCc2ccc(F)cc2)CC2(CCCC(COC(=O)NCC3CCCCC3)O2)O1 (stereo not given in full) | 0.424 | 0.2 (inactive) | 0.119 | -0.203 | 0.255 | 2.11 | 0.0165 | 0.986 | 0.618 | 1.07 | 0.183 | 0.579 | -0.124 | 0.623 | 0.51 | 0.631 | -0.506 | 0.803 | 0.676 | 0.997 (inactive)

— PubChem BioAssay
